According to PubChem BioAssay (NCI):
Compounds without any hit were thinned out: in the full panel of roughly 83,000, 20% have a hit.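 Step 1: grow cells in 96-well plates. Step 2: add test compound at a single concentration. Step 3: incubate 48 h. Step 4: record percent growth.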 The source made the active and inactive calls. How the source made its calls: active means growth percent below 10; inactive means the rest.

The compounds below were run on HL-60(TB) leukemia (assay: NCI-60 one-dose screen, 48 h (100 = growth as untreated, 0 = no growth, -100 = all killed)). Conditions: 10 µM unless noted.

Structure (SMILES)	growth
Oc1ccc(Cl)cc1CNc1nc2ccccc2[nH]1	-56.6% (active)
COc1cc2nc(-c3ccc(Cl)cc3)cc(OCCCN3CCC(O)CC3)c2cc1OC	32.9% (inactive)
CC[C@]1(O)C[C@H]2CN(CCc3c([nH]c4ccccc34)[C@@](C(=O)OC)(c3cc4c(cc3OC)N(C=O)[C@H]3[C@@](O)(C(=O)OC)[C@H](OC(C)=O)[C@]5(CC)C=CCN6CC[C@]43[C@@H]65)C2)C1	-25.1% (active)
COc1ccc(C2c3ccc4ccccc4c3Oc3ncnc(N)c32)cc1 (stereo unspecified)	89% (inactive)
Cc1cc(O)c(C(C)C)cc1N=O	66.1% (inactive)
O=C(CN1CCN(c2cc3c(cc2F)c(=O)c(C(=O)N/N=C/c2ccccc2)cn3C2CC2)CC1)N/N=C\c1ccccc1	51.1% (inactive)
CCCCC(CCCCCC(CCCC)C1NC(C)Cc2cc(OC)c(OC)cc21)C1NC(C)Cc2cc(OC)c(OC)cc21 (stereo unspecified)	-79.7% (active)
O=C(O)C(SC(C(=O)O)c1ccccc1)c1ccccc1 (stereo unspecified)	95% (inactive)
Cc1ccc(C2=NNC(c3sc(Cl)nc3Cl)C2)cc1 (stereo unspecified)	92.7% (inactive)
CC/C(=C\c1ccc(N(C)C)cc1)c1nc2ccccc2c(=O)[nH]1	179% (inactive)
FC(F)(F)c1[nH]ncc1-c1nc2ccc3n[nH]c(C#Cc4cccnc4)c3c2c2c1CCCC2	24.4% (inactive)
Cc1ccc(C(=O)N(CCCN)[C@@H](c2nc3cc(Cl)ccc3c(=O)n2Cc2ccccc2)C(C)C)cc1	-58.3% (active)
O=C(/C=C\c1ccc(NCc2ccc(C(=O)O)cc2)cc1)CCl	97.7% (inactive)
N#Cc1c(-c2ccccc2)nc2c(c(-c3ccccc3)nn2-c2ccccc2)c1-c1ccc(N2CCOCC2)cc1	65.4% (inactive)
CC1(C)CC[C@]2(C(=O)NCC#CCN3CCOCC3)CC[C@]3(C)C(=CC[C@@H]4[C@@]5(C)Cc6c([nH]c7ccccc67)C(C)(C)[C@@H]5CC[C@]43C)[C@@H]2C1	62.7% (inactive)
O=S(=O)(Cc1cccc2c(CS(=O)(=O)c3ccc(Cl)cc3)cccc12)c1ccc(Cl)cc1	93.5% (inactive)
CCCCCCCCCCCCCC/C=C\C(CC(=O)O)C(=O)O (stereo unspecified)	72.4% (inactive)
Cc1cccc(C(=O)O)n1	78.1% (inactive)

Structure (SMILES)	growth
CN(C)c1ccc(/C=N/NC(=O)CSc2nc3sc4c(c3c(=O)n2-c2ccccc2)CCCCC4)cc1	86.8% (inactive)
Cc1occc1-c1n[nH]c(=S)n1N1C(=O)CSC1=S	99.2% (inactive)
CCN(CC)Cc1cc(Nc2ccnc3cc(Cl)ccc23)ccc1O	94.5% (inactive)
COc1c(O[C@@H]2OC(CO)[C@H](O)[C@H](O)C2O)cc2oc3cc(O)c(CC=C(C)C)c(O)c3c(=O)c2c1CC=C(C)C (stereo partly specified)	94.4% (inactive)
CC(=O)OCC1O[C@@H](OC(C)=O)[C@@H](NC(=O)NS(=O)(=O)c2ccccc2)C(OC(C)=O)[C@@H]1OC(C)=O (stereo partly specified)	95.7% (inactive)
CCCCCCCCCCCCNC(=O)[C@H]1CSC(c2cc3ccccc3s2)N1 (stereo partly specified)	-33.3% (active)
CCCCCCN(CCCCCC)c1ccc(/C=C2/SC(=O)NC2=O)c(C)c1	77.1% (inactive)
Clc1ccc(Nc2scc3[n+]2CCC3)cc1	98.3% (inactive)
COc1cc(/C=N/n2c(CN3CCOCC3)nc3ccccc3c2=O)cc(OC)c1OC	98.1% (inactive)
COc1cccc(-c2nc3sccn3c2-c2ccnc(NCCNS(=O)(=O)c3ccc(F)cc3)c2)c1	-6.21% (active)
CC(=O)Nc1ccc2c(c1)Cc1c(F)c(F)c(F)c(F)c1-2	65.5% (inactive)
O=C(NC1CCCCC1)c1ccc(Nc2ncnc3c2cnn3-c2ccccc2)cc1	106% (inactive)
C/C(=N\Nc1nc2ccccc2s1)c1ccncn1	-19.9% (active)
CC(=O)O[C@H]1CC[C@]2(C)[C@H]3CC=C4[C@@H]5CC(C)(C)CC[C@]5(C(=O)NCCNCCN)CC[C@@]4(C)[C@]3(C)CC[C@H]2C1(C)C	-67.6% (active)
COc1ccc(-c2cn(-c3cccc(C(=O)/C=C/c4cc(OC)c(OC)c(OC)c4)c3)c(=O)[nH]2)cc1	5.72% (active)
Cc1cccc(NC(=O)c2sc3nc4c(cc3c2N)CCCC4)c1C	9.11% (active)
COc1ccc(C(=O)/C=C/c2cc3ccccc3n3nnnc23)cc1	92.1% (inactive)
COC(=O)c1ccc2c(c1)nc(-c1ccc(Cl)cc1)n2-c1cc(C(C)(C)C)[nH]n1	14.9% (inactive)
